# Assay results reported in PubChem BioAssay AID1159580 (chemical genetic matrix, 2015).
# Where “and” joins values, the source holds several entries; their conditions need not be identical. Equal values may be shown once. The campaign covered roughly 5,500 compounds. About 2,000 (36%) were called active. Not shown: some 18% with an inconclusive outcome. This is one part of the list. A number with no mark means an inactive call. No stated cut-off is given here; in the data, active means normalized growth mostly below about 0.91 (no sharp cut-off); inconclusive means no clear call, values can overlap the other calls; inactive means mostly above about 0.92.
# Test: chemical genetic growth profiling, strain panel (AID 1159580);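 further: tested at 20 µM; growth read once vehicle control cultures reached saturation at 30 °C; 1 = growth at the plate median or of vehicle wells; lower values mean less growth of the strain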
# Conditions: S. cerevisiae deletion strains, growth OD
smiles,measurement,setting,value
CCC(C)C(=O)O[C@@H]1C[C@@]2(C)[C@H](c3ccoc3)OC(=O)CC23OC2(C)O[C@]14[C@]1(C)[C@@H](CC(=O)OC)C5(C)CC1(O)[C@](O)(C5OC(=O)C1(C)OC1C)[C@@H](OC(C)=O)[C@]34O2 (some centres not stated),normalized growth,"locus YAL013W, strain DEP1, active compounds read low",1.02
same,normalized growth,"locus YAL021C, strain ccr4, active compounds read low",0.996
same,normalized growth,"locus YAL026C, strain drs2, active compounds read low",0.988
same,normalized growth,"locus YAL030W, strain snc1, active compounds read low",0.991
same,normalized growth,"locus YBL061C, strain skt5, active compounds read low",1
same,normalized growth,"locus YBR009C, strain hhf1, active compounds read low",1.01
same,normalized growth,"locus YBR021W, strain FUR4, active compounds read low",1.03
same,normalized growth,"locus YBR023C, strain chs3, active compounds read low",1.01
same,normalized growth,"locus YBR171W, strain sec66, active compounds read low",0.978
same,normalized growth,"locus YBR229C, strain ROT2, active compounds read low",1.01
same,normalized growth,"locus YBR231C, strain swc5, active compounds read low",0.995
same,normalized growth,"locus YBR279W, strain paf1, active compounds read low",1
same,normalized growth,"locus YCL011C, strain gbp2, active compounds read low",0.983
same,normalized growth,"locus YCL016C, strain dcc1, active compounds read low",1.01
same,normalized growth,"locus YCL029C, strain bik1, active compounds read low",1.02
same,normalized growth,"locus YCL061C, strain MRC1, active compounds read low",1.01
same,normalized growth,"locus YCL069W, strain vba3, active compounds read low",0.98
same,normalized growth,"locus YCR088W, strain abp1, active compounds read low",0.995
same,normalized growth,"locus YDL005C, strain med2, active compounds read low",0.978
same,normalized growth,"locus YDL035C, strain GPR1, active compounds read low",0.963
same,normalized growth,"locus YDL040C, strain nat1, active compounds read low",0.982
same,normalized growth,"locus YDL074C, strain BRE1, active compounds read low",0.994
same,normalized growth,"locus YDL101C, strain DUN1, active compounds read low",1.02
same,normalized growth,"locus YDL185W, strain tfp1, active compounds read low",1.02
same,normalized growth,"locus YDL192W, strain arf1, active compounds read low",0.995
same,normalized growth,"locus YDR001C, strain nth1, active compounds read low",0.997
same,normalized growth,"locus YDR069C, strain doa4, active compounds read low",1.01
same,normalized growth,"locus YDR101C, strain arx1, active compounds read low",1.02
same,normalized growth,"locus YDR137W, strain rgp1, active compounds read low",0.726 (active)
same,normalized growth,"locus YDR159W, strain sac3, active compounds read low",1.02
same,normalized growth,"locus YDR162C, strain NBP2, active compounds read low",0.979
same,normalized growth,"locus YDR195W, strain ref2",0.969
same,normalized growth,"locus YDR297W, strain sur2, active compounds read low",0.995
same,normalized growth,"locus YDR318W, strain mcm21, active compounds read low",1.02
same,normalized growth,"locus YDR334W, strain swr1, active compounds read low",0.983
same,normalized growth,"locus YDR335W, strain msn5, active compounds read low",0.992
same,normalized growth,"locus YDR388W, active compounds read low",1.02
same,normalized growth,"locus YDR392W, strain spt3, active compounds read low",0.918
same,normalized growth,"locus YDR502C, strain sam2, active compounds read low",1.03
same,normalized growth,"locus YEL003W, strain gim4, active compounds read low",0.993
same,normalized growth,"locus YEL037C, strain rad23, active compounds read low",0.995
same,normalized growth,"locus YEL061C, strain CIN8 (second series), active compounds read low",0.988
same,normalized growth,"locus YEL061C, strain CIN8, active compounds read low",1
same,normalized growth,"locus YER015W, strain faa2, active compounds read low",1
same,normalized growth,"locus YER016W, strain bim1, active compounds read low",0.995
same,normalized growth,"locus YER110C, active compounds read low",1.02
same,normalized growth,"locus YER111C, strain swi4, active compounds read low",0.976
same,normalized growth,"locus YER155C, strain BEM2 (second series), active compounds read low",1
same,normalized growth,"locus YER155C, strain BEM2, active compounds read low",1.01
same,normalized growth,"locus YER167W, strain BCK2, active compounds read low",1
same,normalized growth,"locus YFR010W, strain ubp6, active compounds read low",0.985
same,normalized growth,"locus YGL078C, strain dbp3, active compounds read low",1.05
same,normalized growth,"locus YGL086W, strain mad1, active compounds read low",1.01
same,normalized growth,"locus YGL167C, strain pmr1, active compounds read low",0.995
same,normalized growth,"locus YGL173C, strain kem1, active compounds read low",0.993
same,normalized growth,"locus YGL227W, strain vid30, active compounds read low",0.994
same,normalized growth,"locus YGL240W, strain doc1, active compounds read low",0.977
same,normalized growth,"locus YGL248W, strain PDE1, active compounds read low",1.01
same,normalized growth,"locus YGL253W, strain hxk2, active compounds read low",0.952
same,normalized growth,"locus YGR078C, strain PAC10, active compounds read low",1.02
same,normalized growth,"locus YGR135W, strain pre9, active compounds read low",1.04
same,normalized growth,"locus YGR229C, strain SMI1, active compounds read low",1.03
same,normalized growth,"locus YGR252W, strain gcn5, active compounds read low",1.04
same,normalized growth,"locus YHR013C, strain ard1, active compounds read low",0.984
same,normalized growth,"locus YHR027C, strain rpn1, active compounds read low",0.996
same,normalized growth,"locus YHR030C, strain SLT2, active compounds read low",1.02 and 0.954
same,normalized growth,"locus YHR079C, strain IRE1 (second series), active compounds read low",1.02
same,normalized growth,"locus YHR079C, strain IRE1, active compounds read low",0.962
same,normalized growth,"locus YHR094C, strain hxt1, active compounds read low",1.02
same,normalized growth,"locus YHR129C, strain ARP1, active compounds read low",1
same,normalized growth,"locus YHR142W, strain chs7, active compounds read low",0.984
same,normalized growth,"locus YHR200W, strain rpn10, active compounds read low",1.02
same,normalized growth,"locus YIL066C, strain RNR3, active compounds read low",0.999
same,normalized growth,"locus YIL073C, strain SPO22, active compounds read low",1.04
same,normalized growth,"locus YIL125W, strain kgd1, active compounds read low",1.02
same,normalized growth,"locus YIR030C, strain dcg1, active compounds read low",1.02
same,normalized growth,"locus YJL092W, strain hpr5, active compounds read low",0.986
same,normalized growth,"locus YJL095W, strain BCK1 (second series), active compounds read low",1
same,normalized growth,"locus YJL095W, strain BCK1, active compounds read low",1.01 and 0.948
same,normalized growth,"locus YJL115W, strain asf1, active compounds read low",1
same,normalized growth,"locus YJL129C, strain trk1, active compounds read low",0.983
same,normalized growth,"locus YJL134W, strain LCB3, active compounds read low",1.01
same,normalized growth,"locus YJL154C, strain vps35, active compounds read low",0.993
same,normalized growth,"locus YJL164C, strain tpk1, active compounds read low",1.01
same,normalized growth,"locus YJL166W, strain qcr8, active compounds read low",0.987
same,normalized growth,"locus YJL168C, strain set2, active compounds read low",1.02
same,normalized growth,"locus YJL187C, strain SWE1 (second series), active compounds read low",1.02
